# Rows were chosen to be rich in hits. Some 9% of all compounds tested hit in one or more screens of this group.
# IMPase inh – membrane-permeable compound that blocks inositol monophosphatase. CHO-M1 cells, IP1 accumulation, HTRF TR-FRET ratio. AID 901. inhibition (IP1 accumulation), % at 46.1 µM. P97697. 120,000 tested, under 10 active; active = well fitted curve in the direction sought with a large enough effect in the signal ratio, not every such curve was filed as active; inconclusive = small, poorly fitted or top-dose-only effect, or a change in a side signal; inactive = no such curve, though single readings can be large or run the other way; the % refers to the signal ratio;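 note: cells stimulated with carbachol in lithium chloride buffer; higher means more IMPase inhibition seen as more IP1 and lower FRET ratio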
# Target sequence (P97697 whole entry, looked up): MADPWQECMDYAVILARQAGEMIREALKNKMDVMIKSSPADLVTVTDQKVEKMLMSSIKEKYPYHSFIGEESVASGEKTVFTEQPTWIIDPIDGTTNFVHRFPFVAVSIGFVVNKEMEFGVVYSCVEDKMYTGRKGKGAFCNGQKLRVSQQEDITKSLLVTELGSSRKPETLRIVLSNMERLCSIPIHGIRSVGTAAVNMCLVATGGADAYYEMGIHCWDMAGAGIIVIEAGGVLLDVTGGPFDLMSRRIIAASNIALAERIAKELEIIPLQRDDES
#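 Elevated IP1 in lysates lowers TR-FRET signal (665/620 ratio and 620 channel reported). Cells were CHO-M1, given carbachol (50 uM as added) plus 50mM LiCl, pH 7.4, 30 min, 37C; compounds titrated up to 46 uM; AC50 by Hill equation.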
# ALDH1A1 inh – blocks purified human ALDH1A1 activity | Purified ALDH1A1, NADH fluorescence, propionaldehyde substrate | Potency, µM (doses to about 75.3 µM), most hits filed as inhibitors | 220,000 compounds, 7.3% hits
# HPGD block – blocks human HPGD enzyme activity; purified HPGD, NADH fluorescence kinetic, PGE2 substrate; Potency, µM, actives largely listed as inhibitors; 150,000 compounds, 4.3% hits
# Target sequence (P15428 whole entry, looked up): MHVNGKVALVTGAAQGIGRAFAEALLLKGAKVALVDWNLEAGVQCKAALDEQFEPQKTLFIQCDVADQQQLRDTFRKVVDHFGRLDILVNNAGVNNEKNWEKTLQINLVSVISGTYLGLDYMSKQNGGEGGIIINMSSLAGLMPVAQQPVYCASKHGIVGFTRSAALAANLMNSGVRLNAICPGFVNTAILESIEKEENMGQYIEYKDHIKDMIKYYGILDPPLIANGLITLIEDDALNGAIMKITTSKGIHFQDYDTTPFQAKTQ
#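 NADH formation kinetics: reaction with 30 uM PGE2 and 1 mM NAD+ (final), 20 nM enzyme, Tris-HCl pH 8 with Tween 20, after 15 min compound preincubation at room temperature. Fluorescence change, last versus first of five reads.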
# Hits are given with their value; 0 = inactive; ? = inconclusive; - = no result given; [ ] = another dose, or the depositor's remark. Unless noted, calls come from the whole dose curve; as a rule, active = well fitted inhibition curve with a large enough effect (not every such curve was filed as active); inconclusive = small, poorly fitted or top-dose-only effect, or another doubt; inactive = no such curve, though single readings can be large or run the other way.
SMILES,IMPase inh,ALDH1A1 inh,HPGD block
Nc1ncnc2c1ncn2[C@@H]1O[C@H](C(=O)NC2CC2)[C@H](O)[C@H]1O,-,0,0
C[C@@](N)(Cc1c[nH]c2ccccc12)C(=O)O,-,0[13.5 µM],0
Cc1ccc(C)c(N(C)C(=O)CCNC(=O)Cn2cnc3ccccc3c2=O)c1,0,-,-
CCOC(=O)CC1C(=O)NCCN1c1nc2ccc(C)cn2c(=O)c1/C=C1\SC(=S)N(C(C)CC)C1=O (stereo unspecified),-,1.4µM,-
CC1CCCC(NC(=O)COC(=O)Cc2ccc(Br)cc2)C1C (stereo unspecified),-,0,-
CSc1n[nH]c(=O)n1-c1ccc(Cl)cc1,-,0,-
C=CC[n+]1c(-c2ccc(OC)c(OC)c2)csc1NNC(=O)Nc1ccccc1,0,?,0
COC(=O)c1sc(NC(=O)c2cc3c(s2)CCCC3)nc1C,0,0,0
O=C(C#Cc1cccc([N+](=O)[O-])c1)c1ccccc1,0,3.55µM,0
COc1ccccc1-n1cc([C@@H]2C[C@H]3CN(c4ccccc4)C(=O)[C@]34CCCN24)cn1,-,0,-
COc1ccc(/C=N/NC(=O)c2nn(-c3ccc(C)c(C)c3)c(=O)c3ccccc23)cc1,0[1.84 µM],0,?
CCCCNC(=O)c1onc(CSc2ccc(C)c(C)c2)c1C(=O)O,0,0,0
O=C(CSc1nnnn1C1CCCCC1)N1CCCC1,0,?,-
COc1ccccc1-n1c(C)nc2cc(C(=O)O)ccc21,?,0,0
Cc1ccc(S(=O)(=O)NCc2c(-c3ccccc3)noc2C)cc1,-,3.98µM,-
CCOc1ccc(C(=O)NCC(=O)OCC(=O)N2CCCC2)cc1,-,0,-
COc1cccc(-c2cc(C(=O)N3C(C)CCCC3C)no2)c1 (stereo unspecified),0,?,8.9µM
CN=c1nc(-c2ccccc2)n(-c2ccccc2)s1,0,1.4µM,0
CCC(Oc1ccccc1)C(=O)NC1CCSC1=O (stereo unspecified),-,6.3µM,-
COc1ccccc1CNC(=O)c1ccc(-c2ccccc2C(F)(F)F)o1,-,0,0
COc1ccccc1CCNC(=O)CSc1nnc2ccc(-c3ccncc3)nn12,-,0,-
CCCCCN1C(C(=O)c2ccccc2)=C(NC(=O)c2ccccc2Cl)c2ccccc2S1(=O)=O,0,-,-
CCC(NC(=O)NCCCn1ccnc1)(C(F)(F)F)C(F)(F)F,0,0,0
COc1ccc2c(c1)CCc1c(C(=O)N3CCCCCC3)noc1-2,0,?,10µM
CCOC(=O)c1cnc2c(C(F)(F)F)cccc2c1Nc1cccc(C(=O)OC)c1,0,-,-
SMILES,IMPase inh,ALDH1A1 inh,HPGD block
Fc1ccccc1CCNc1c2c(nc3ncnn13)CCCC2,-,0,-
C=CCn1c(O)c(N=NC(=O)CNC(=O)/C=C/c2ccco2)c2ccccc21,0,10µM,0
CCCCn1c(=N)c(S(=O)(=O)c2ccc(Cl)cc2)cc2c(=O)n3cccc(C)c3nc21,0,-,-
CCOC(=O)c1c(C)nc2sc3c(c2c1-c1ccc(OC)cc1)NC(c1ccc(OC)cc1)NC3=O (stereo unspecified),0,0,0
Cc1cc(=O)oc2c(N)c(O)ccc12,0,0,0
O=C(OCCN1C(=O)CCC1=O)c1ccc(S(=O)(=O)N2CCCCC2)cc1,0,0,0
O=C(CC(=O)c1ccccc1O)c1ccc(F)cc1,0,0,17.8µM
CC1CCC2C(C)(C)C3CC12CC[C@]3(C)O (stereo partly specified),-,?,0
O=C(/C=C/c1ccc([N+](=O)[O-])cc1)NCc1cccs1,-,?,0
COc1ccc(OC(C)C(=O)N2CCC(C)CC2)cc1 (stereo unspecified),0,0,?
COc1ccc(N2CCN(C(=O)Cc3ccc(S(=O)(=O)N4CCOCC4)s3)CC2)cc1,-,0,-
c1ccc(COCc2ccccc2)cc1,-,0,0
CCOc1cc(C(=O)Nc2cc3c(cc2N2CCOCC2)n(C)c(=O)n3C)cc(OCC)c1OCC,0,-,-
COc1ccc(CNC(=O)CN(C(=O)Cn2nnc(-c3ccccc3F)n2)c2ccc(C)cc2)cc1,-,8.91µM,-
O=C(O)/C=C/c1cn(Cc2ccccc2)nc1-c1ccc(Cl)cc1,-,0,-
CCCOc1ccc(S(=O)(=O)NCc2ccc(OC)cc2)cc1,0,0,0
COc1ccc(-n2ncc(N(C)n3cccc3)c(Cl)c2=O)cc1,0,0,-
Cc1cc(C)c(C(=O)/C=C/c2ccco2)c(=O)[nH]1,-,11.2µM,-
O=C1CCCCC(=O)N(c2ccccc2)c2ccccc21,0,0,0
O=[N+]([O-])c1cccc(/C=N\Nc2ccc3ccccc3n2)c1O,-,1.58µM,0
NC(=O)c1ccc[n+](CC(=O)OCCC23CC4CC(CC(C4)C2)C3)c1,0,25.1µM,0
COc1ccccc1-n1cnnc1SCC(=O)N1CC(=O)Nc2ccccc21,0,4.47µM,0
C=CCN1C(=O)C(CC(=O)O)SC1=Nc1ccc(C(=O)O)cc1 (stereo unspecified),-,0,-
O=c1[nH]c(Cc2ccc(F)cc2)nc2scc(-c3ccc(F)cc3)c12,-,31.6µM,22.4µM
CCN(CC)c1cccc(OC2=NS(=O)(=O)c3ccccc32)c1,0,22.4µM,-
SMILES,IMPase inh,ALDH1A1 inh,HPGD block
O=C(C1=C(O)C(=O)N(CCc2ccccc2)C1c1cccnc1)c1ccco1 (stereo unspecified),?,18µM,0
CC1CCCc2sc3ncn(N)c(=N)c3c21 (stereo unspecified),-,0,-
CCOC(=O)N1CCC(NC(=O)Cn2cc3c(n2)CCC(C)C3)CC1 (stereo unspecified),0,0,0
O=C(O)c1ccccc1C(=O)N1CCN(c2ccccc2)CC1,0,15.8µM,0
Cc1cccc(NC(=O)c2cccc3c2-c2ccccc2C3=O)n1,-,0,-
CCOc1ccc(NC(=O)c2cc(F)c(F)cc2Cl)cc1OCC,-,0,-
COc1ccc(-n2ncc(Cl)c(Cl)c2=O)cc1,-,10µM,-
O=[N+]([O-])c1ccc(CSc2ncnc3c2ncn3C2OC(CO)C(O)C2O)cc1 (stereo unspecified),-,0,-
C(=N\n1cnc2ccccc21)/c1cccnc1,0,0,0
Cc1c(I)c(=O)n(-c2ccccc2)n1C,-,0,0
COC(=O)C(Cc1ccc(O)cc1)NC(=O)C(CC(=O)OC(C)(C)C)NC(=O)OC(C)(C)C (stereo unspecified),-,0,-
CC(C)CC1(C)NC(=O)N(CC(=O)Nc2cccc(S(=O)(=O)N(C)c3ccccc3)c2)C1=O (stereo unspecified),-,0,-
Cc1nc(NC(=O)C(Cl)Cl)sc1C(=O)N(C)C,-,0,0
Cc1ccc(/C=C/C(=O)NCc2cccs2)o1,-,4µM,-
CCOC(=O)c1nnn(-c2nonc2N)c1CSc1ccccc1,0,?,0
O=C1[C@H]2[C@H]3[C@H](O)[C@H](O)C/C(=N/OCc4ccccc4)[C@@H]3CC[C@@H]2C(=O)N1Cc1ccc2c(c1)OCO2,-,0[13.5 µM],-
COc1ccc(NC2=C(Cl)C(=O)N(CCc3ccccc3)C2=O)c(OC)c1,-,?,15.8µM
COc1ccc(Cn2nnnc2C(c2ccccc2)N2CCN(C3CCCC3)CC2)cc1 (stereo unspecified),0,8.91µM,0
Cc1cc(C(=O)CSc2nc3ccccc3c(=O)[nH]2)c(C)n1C,0,0,22µM
Cc1ccc2c(c1)nnn2C1CCN(C(=O)C23CC4CC(CC(C4)C2)C3)CC1,0,18µM,0
O=C(O)CSc1nc2ccccc2o1,0,0,0
N#Cc1c(NC(=O)c2ccncc2)sc2c1CCC2,0,10µM,0
COCCOC(=O)c1c(C)nc(SCC(=O)Nc2ccc(OC)cc2)c(C#N)c1-c1ccco1,0,?,0
O=C(CCC(=O)N1CCN(C(=O)c2ccco2)CC1)c1ccc(F)cc1,-,0,-
COc1ccc(S(=O)(=O)N2CCC(C(=O)NCc3cccs3)CC2)cc1,-,0,-
CC(=O)c1ccc(OC(C)C)c(CSc2nc(O)cc(=O)[nH]2)c1,0,?,3.55µM

# High-throughput results: PubChem, National Center for Advancing Translational Sciences (NCATS)
